Reference: PubChem BioAssay (EPA / NIEHS)
Active and inactive are the calls of the source. Rule for the calls: active = hit-call score of the fitted dose curve at least 0.9, where 1 is the maximum; inactive = score below 0.9.

Columns and labels:
[1] = read-out: Tissue plasminogen activator (tPA), PLAT (gene 5327); assay: BSK_BE3C_tPA: BioMAP Diversity Plus: BE3C Assay for Tissue plasminogen activator (tPA) Biomarker Activity (AID 2283041); conditions: primary human bronchial epithelial cells; actives raise or lower the signal
Method in brief: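 Human primary bronchial epithelial cells were dosed with chemical and tPA biomarker levels measured by ELISA 24 hours later. Activity was fitted bidirectionally against DMSO as negative control and baseline.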

[2] = read-out: Interleukin-8 (IL8), CXCL8 (gene 3576); assay: BSK_CASM3C_IL8: BioMAP Diversity Plus: CASM3C Assay for Interleukin-8 (IL8) Biomarker Activity (AID 2283042); conditions: primary human coronary artery smooth muscle cells; actives raise or lower the signal;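 note: IL-8 protein level quantified by ELISA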
[3] = read-out: Human Leukocyte Antigen - DR isotype (HLADR), HLA-DRA (gene 3122); assay: BSK_CASM3C_HLADR: BioMAP Diversity Plus: CASM3C Assay for Human Leukocyte Antigen - DR isotype (HLADR) Biomarker Activity (AID 2283043); conditions: primary human coronary artery smooth muscle cells; actives raise or lower the signal;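 note: cell-surface HLA-DR protein level quantified by ELISA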
[4] = read-out: Macrophage colony-stimulating factor (MCSF), CSF1 (gene 1435); assay: BSK_CASM3C_MCSF: BioMAP Diversity Plus: CASM3C Assay for Macrophage colony-stimulating factor (MCSF) Biomarker Activity (AID 2283044); conditions: primary human coronary artery smooth muscle cells; actives raise or lower the signal;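 note: M-CSF protein amount quantified by ELISA after 24 h exposure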
[5] = read-out: Low-density lipoprotein receptor (LDLR), LDLR (gene 3949); assay: BSK_CASM3C_LDLR: BioMAP Diversity Plus: CASM3C Assay for Low-density lipoprotein receptor (LDLR) Biomarker Activity (AID 2283045); conditions: primary human coronary artery smooth muscle cells; actives raise or lower the signal;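 note: LDLR protein level on the cell surface quantified by ELISA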
[6] = read-out: Monocyte Chemoattractant Protein-1 (MCP1), CCL2 (gene 6347); assay: BSK_CASM3C_MCP1: BioMAP Diversity Plus: CASM3C Assay for Monocyte Chemoattractant Protein-1 (MCP1) Biomarker Activity (AID 2283046); conditions: primary human coronary artery smooth muscle cells; actives raise or lower the signal;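 note: MCP-1 level quantified by ELISA 24 h after dosing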
[7] = BSK_CASM3C_Proliferation: Cell Proliferation Assessment in the BioMAP Diversity Plus: CASM3C Assay (AID 2283047); conditions: primary human coronary artery smooth muscle cells;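 note: sulforhodamine B total protein stain as relative cell number at 560 nm; sub-confluent cells exposed 48 h before staining; fitted both ways against DMSO so gain or loss of cell number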
[8] = read-out: Monokine induced gamma interferon (MIG), CXCL9 (gene 4283); assay: BSK_CASM3C_MIG: BioMAP Diversity Plus: CASM3C Assay for Monokine induced gamma interferon (MIG) Biomarker Activity (AID 2283048); conditions: primary human coronary artery smooth muscle cells; actives raise or lower the signal;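 note: MIG protein level measured by ELISA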
[9] = read-out: serum amyloid A (SAA), SAA1 (gene 6288); assay: BSK_CASM3C_SAA: BioMAP Diversity Plus: CASM3C Assay for serum amyloid A (SAA) Biomarker Activity (AID 2283049); conditions: primary human coronary artery smooth muscle cells; actives raise or lower the signal;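 note: SAA protein level quantified by ELISA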
[10] = BSK_CASM3C_SRB: Viability Assessment in the BioMAP Diversity Plus: CASM3C Assay (AID 2283050); conditions: primary human coronary artery smooth muscle cells;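 note: total protein by SRB staining as cytotoxicity measure in parallel cultures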
[11] = read-out: Thrombomodulin, THBD (gene 7056); assay: BSK_CASM3C_Thrombomodulin: BioMAP Diversity Plus: CASM3C Assay for Thrombomodulin Biomarker Activity (AID 2283051); conditions: primary human coronary artery smooth muscle cells; actives raise or lower the signal;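 note: thrombomodulin protein level measured by ELISA 24 h after dosing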
[12] = read-out: Tissue Factor, F3 (gene 2152); assay: BSK_CASM3C_TissueFactor: BioMAP Diversity Plus: CASM3C Assay for Tissue Factor Biomarker Activity (AID 2283052); conditions: primary human coronary artery smooth muscle cells; actives raise or lower the signal;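 note: cell surface tissue factor protein level read by ELISA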
[13] = read-out: Interferon-gamma inducible Protein 10 (IP10), CXCL10 (gene 3627); assay: BSK_hDFCGF_IP10: BioMAP Diversity Plus: hDFCGF Assay for Interferon-gamma inducible Protein 10 (IP10) Biomarker Activity (AID 2283053); conditions: primary human foreskin fibroblasts; actives raise or lower the signal
Method in brief: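 Human foreskin fibroblast primary cells (hDFCGF system) were dosed with chemical and assayed at 24 h; IP-10 measured by ELISA. Activity fitted bidirectionally relative to DMSO negative control as baseline.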

[14] = read-out: Urokinase-type plasminogen activator receptor (uPAR), PLAUR (gene 5329); assay: BSK_CASM3C_uPAR: BioMAP Diversity Plus: CASM3C Assay for Urokinase-type plasminogen activator receptor (uPAR) Biomarker Activity (AID 2283054); conditions: primary human coronary artery smooth muscle cells; actives raise or lower the signal;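 note: cell-surface uPAR protein level quantified by ELISA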
[15] = read-out: Vascular cell adhesion molecule 1 (VCAM1), VCAM1 (gene 7412); assay: BSK_CASM3C_VCAM1: BioMAP Diversity Plus: CASM3C Assay for Vascular cell adhesion molecule 1 (VCAM1) Biomarker Activity (AID 2283055); conditions: primary human coronary artery smooth muscle cells; actives raise or lower the signal;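 note: VCAM-1 protein level quantified by ELISA on the cells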
[16] = read-out: Collagen III, COL3A1 (gene 1281); assay: BSK_hDFCGF_CollagenIII: BioMAP Diversity Plus: hDFCGF Assay for Collagen III Biomarker Activity (AID 2283056); conditions: primary human foreskin fibroblasts; actives raise or lower the signal
Method in brief: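 Response relative to DMSO, fitted in both directions, reflects ELISA-measured collagen III in human primary skin fibroblasts 24 h after compound addition.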

[17] = read-out: Epidermal growth factor receptor (EGFR), EGFR (gene 1956); assay: BSK_hDFCGF_EGFR: BioMAP Diversity Plus: hDFCGF Assay for Epidermal growth factor receptor (EGFR) Biomarker Activity (AID 2283057); conditions: primary human foreskin fibroblasts; actives raise or lower the signal
Method in brief: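 Primary human foreskin fibroblasts were exposed to compound for 24 h, after which cell-surface EGFR was quantified by ELISA. Activity was fitted bidirectionally against the DMSO negative control as baseline.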

[18] = read-out: Interleukin-8 (IL8), CXCL8 (gene 3576); assay: BSK_hDFCGF_IL8: BioMAP Diversity Plus: hDFCGF Assay for Interleukin-8 (IL8) Biomarker Activity (AID 2283058); conditions: primary human foreskin fibroblasts; actives raise or lower the signal
Method in brief: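 Fibroblast monolayers (human foreskin, hDFCGF) received test chemical for 24 h before ELISA detection of IL-8; either increases or decreases relative to DMSO count as activity.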

[19] = BSK_hDFCGF_Proliferation: Cell Proliferation Assessment in the BioMAP Diversity Plus: hDFCGF Assay (AID 2283059); conditions: primary human foreskin fibroblasts;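 note: curves fitted for both rise and fall of signal versus DMSO baseline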
Method in brief: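 Primary human foreskin fibroblasts, sub-confluent; […]; 10% TCA fix, 0.1% SRB stain, A560 total protein. Gain/loss fitted bidirectionally vs DMSO control.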

[20] = read-out: Macrophage colony-stimulating factor (MCSF), CSF1 (gene 1435); assay: BSK_hDFCGF_MCSF: BioMAP Diversity Plus: hDFCGF Assay for Macrophage colony-stimulating factor (MCSF) Biomarker Activity (AID 2283060); conditions: primary human foreskin fibroblasts; actives raise or lower the signal
Method in brief: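 fibroblasts (human foreskin, primary), 24 h post-dose; M-CSF by ELISA; bidirectional fit, DMSO = baseline.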

Measured: AC50

CCCCCCCCc1ccc(O)cc1
inactive: [17]
active: [1] 25 µM | [2] 30.1 µM | [3] 20.1 µM | [4] 31.9 µM | [5] 20.1 µM | [6] 27.8 µM | [7] 31.5 µM | [8] 31.2 µM | [9] 36.1 µM | [10] 30.9 µM | [11] 34.6 µM | [12] 28.7 µM | [13] 25.8 µM | [14] 39.1 µM | [15] 33.9 µM | [16] 20.1 µM | [18] 36 µM | [19] 7.67 µM | [20] 32.9 µM

CCCCC(CC)CO[N+](=O)[O-] (centres undefined)
inactive: [1] | [2] | [5] | [7] | [8] | [9] | [11] | [12] | [13] | [16] | [17] | [18] | [19] | [20]
active: [3] 28.2 µM | [4] 29.6 µM | [6] 20 µM | [10] 33.6 µM | [14] 3.05 µM | [15] 34.1 µM

CCSC(C)CC1CC(=O)C(C(CC)=NOC/C=C/Cl)=C(O)C1 (centres undefined)
inactive: [1] | [2] | [3] | [4] | [5] | [6] | [7] | [8] | [9] | [10] | [11] | [12] | [13] | [14] | [15] | [16] | [17] | [18] | [19] | [20]

CC(=O)[O][Hg][c]1ccccc1
active: [1] 0.537 µM | [2] 3.6 µM | [3] 0.58 µM | [4] 0.816 µM | [5] 0.148 µM | [6] 0.394 µM | [7] 0.148 µM | [8] 2.05 µM | [9] 0.47 µM | [10] 0.148 µM | [12] 3.97 µM | [13] 0.289 µM | [14] 0.487 µM | [15] 0.836 µM | [16] 0.279 µM | [18] 0.148 µM | [19] 0.148 µM | [20] 0.447 µM
inactive: [11] | [17]

CC(C)(c1ccccc1)c1ccc(O)c(C(C)(C)c2ccccc2)c1
active: [1] 14.7 µM | [2] 28.5 µM | [3] 25.8 µM | [4] 25.3 µM | [5] 28.2 µM | [7] 7.92 µM | [8] 29.4 µM | [9] 23.6 µM | [10] 26.8 µM | [11] 34.3 µM | [12] 16.4 µM | [13] 3.52 µM | [14] 29.4 µM | [15] 29.3 µM | [16] 2.94 µM | [17] 3.45 µM | [18] 5.4 µM | [19] 2.82 µM | [20] 3.63 µM

O=C(Nc1ccc2[nH]ccc2c1)c1cc2cc(F)ccc2n1Cc1cccc(F)c1
active: [1] 5.75 µM | [2] 23.6 µM | [3] 17.8 µM | [4] 33.7 µM | [5] 14.6 µM | [6] 31.6 µM | [7] 21.1 µM | [8] 31.2 µM | [9] 36.7 µM | [10] 28.1 µM | [11] 33 µM | [12] 20 µM | [13] 3.33 µM | [14] 14.6 µM | [15] 29.2 µM | [16] 1.93 µM | [18] 5.96 µM | [19] 2.53 µM | [20] 3.18 µM
inactive: [17]
